PubChem BioAssay (EPA / NIEHS)
Activity calls are given as the source filed them. The calls were made as follows: active = hit-call score of the fitted dose curve at least 0.9, where 1 is the maximum; inactive = score below 0.9.

Test: ATG_M_06_CIS: Attagene CIS-FACTORIAL HepG2 Assay for M06 Transcription Factor (Internal Marker) (AID 2282950)
Settings: HepG2 Attagene CIS-FACTORIAL M06 internal marker reporter; actives raise or lower the signal
Experimental: ATG_CIS is a cell-based, multiplexed-readout assay that uses HepG2, a human liver cell line, with measurements taken at 24 hours after chemical dosing in a 24-well plate.ATG_M_06_CIS is one of 52 assay component(s) measured or calculated from the ATG_CIS assay. It is designed to make measurements of mRNA induction, a form of inducible reporter, as detected with fluorescence intensity signals by Reverse transcription polymerase chain reaction (RT-PCR) and Capillary electrophoresis technology.Data from the assay component ATG_M_06_CIS was analyzed into 1 assay endpoint. This assay endpoint, ATG_M_06_CIS, was analyzed with bidirectional fitting relative to DMSO as the negative control and baseline of activity. Using a type of inducible reporter, measures of mRNA for gain or loss-of-signal activity can be used to understand the background control at the transcription factor-level as they relate to the gene . Furthermore, this assay endpoint can be referred to as a secondary readout, because this assay has produced multiple assay endpoints where this one serves a background control function. To generalize the intended target to other relatable targets, this assay endpoint is annotated to the background measurement intended target family, where the subfamily is internal marker.
Human liver HepG2 cells are transiently transfected with multiple reporter transcription units (MRTUs) in 6-well plates using FuGene 6 reagent (Roche; 3 ml FuGene/1 mg DNA). The MRTU constructs are regulated by a cis-regulating element (promoter). […] A major difference between the CIS and TRANS system is that in CIS activities of endogenous TFs are measured, whereas the TRANS assay evaluates changes in activities of exogenous, chimeric NR-Gal4 proteins. […] At the end of 24 hour incubation, total RNA was isolated using TriZol reagent (Invitrogen). The isolated RNA is then reverse-transcribed using oligo(dT) primer and Mo-MLV reverse transcriptase (Invitrogen) with DNAse I (Ambion) treatment for 30 min. The one-tenth of the produced cDNA was amplified by PCR using Taq DNA polymerase (Invitrogen) and two reporter sequence-specific primers. The PCR products were fluorescently labeled by primer extension with 6-arboxyfluorescein (6-FAM) 5'-labeled reporter sequence-specific primer (2 min at 95 C, 20 s at 68 C and 10 min at 72 C) and these products were digested with 5U of HpaI (New England Biolabs) for 2h at 37 C. The fragments were purified using Qiaquick PCR columns (Qiagen), analyzed on an ABI 3130xL genetic analyzer (Applied Biosystems) with peak positions identified by using a set of X-rhodamine (ROX)-labeled MapMarker1000 molecular weight standards (BioVentures). The raw capillary electrophoresis data was processed using Attagraph software (Attagene).

outcome, inactive:
O=C1NC(=O)c2ccccc21
C#C[C@]1(O)CC[C@H]2[C@@H]3CCC4=Cc5oncc5C[C@]4(C)[C@H]3CC[C@@]21C
CCC(O)CO (stereo not given)
CC(C)=CCCC(C)=CCCC(C)=CCO
CC(C)C1CCC(O)CC1 (stereo not given)
CC(=O)O[C@H](CC(=O)[O-])C[N+](C)(C)C
CCN(CC)CCOC(=O)c1ccc(N)cc1
O=C1OC2(c3cc(Br)c(O)c(Br)c3Oc3c2cc(Br)c(O)c3Br)c2c(Cl)c(Cl)c(Cl)c(Cl)c21
Cc1ccc(C(=O)c2cc(O)c(O)c([N+](=O)[O-])c2)cc1
CC1(C)CCC(C)(C)c2cc(C(=O)Nc3ccc(C(=O)O)cc3)ccc21
CCCC1CCC(=O)O1 (stereo not given)
CCN(CC)c1ccc2c(-c3ccccc3C(=O)O)c3ccc(=[N+](CC)CC)cc-3oc2c1
BrC1CCC(Br)C(Br)CCC(Br)C(Br)CCC1Br (stereo not given)
Cc1ccc(O)c(C(C)(C)C)c1
CCCc1c(OCCCOc2ccc(OCC(=O)O)cc2)ccc(C(C)=O)c1O
OCCOc1cccc(OCCO)c1
CC(CCO)CCCC(C)(C)O (stereo not given)
O=CCCc1ccccc1
O=C(O)c1cccc(C(F)(F)F)c1
O=C(O)c1ccc(C(=O)O)cc1
CC(CC(C)(C)C)CC(C)(C)CC(C)(C)C (stereo not given)
O=C1c2ccccc2C(=O)N1SC1CCCCC1
CO[Si](C)(OC)c1ccccc1
CCCOCC(C)O (stereo not given)
C=C(C)C(=O)O[C@H]1C[C@@H]2CC[C@@]1(C)C2(C)C
CC(C)c1cccc(O)c1
CCCCO
CCCCCCCCCCCCCCCCCC(=O)OCC(CC)CCCC (stereo not given)
C=COCCOCCOCCOC=C
O=Nc1ccc(Nc2ccccc2)cc1
Nc1ccc(S(N)(=O)=O)cc1
CC(=O)OCc1ccc2c(c1)OCO2
c1ccc2[nH]ccc2c1
Sc1nc(S)nc(S)n1
N#Cc1nc(Cl)c(Cl)c(Cl)c1Cl
COc1ccc(Cl)cc1C
CCCCCCCCCCCCSC
OCCN1CCNCC1
O=C1CCCCCCCCCCCCCCO1
C[C@H]1C[C@H]2[C@@H]3CCC4=CC(=O)C=C[C@]4(C)[C@@]3(F)[C@@H](O)C[C@]2(C)[C@@]1(O)C(=O)COP(=O)(O)O
